# Data as given in PubChem BioAssay (EPA / NIEHS).
# “And” between values parts separate entries of the source, which are not always exact repeats. Identical values can stand only once. Where a structure was tested more than once in an assay, its records may differ in their call. The source made the active and inactive calls. How the source made its calls: active means hit-call score of the fitted dose curve at least 0.9, where 1 is the maximum; inactive means score below 0.9.
# Columns and labels:
# [1] = read-out: Tissue Factor, F3 (gene 2152); assay: BSK_CASM3C_TissueFactor: BioMAP Diversity Plus: CASM3C Assay for Tissue Factor Biomarker Activity (AID 2283052); conditions: primary human coronary artery smooth muscle cells; actives raise or lower the signal;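 further: cell surface tissue factor protein level read by ELISA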
# [2] = read-out: Interferon-gamma inducible Protein 10 (IP10), CXCL10 (gene 3627); assay: BSK_hDFCGF_IP10: BioMAP Diversity Plus: hDFCGF Assay for Interferon-gamma inducible Protein 10 (IP10) Biomarker Activity (AID 2283053); conditions: primary human foreskin fibroblasts; actives raise or lower the signal
# Summary of the method: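 ELISA quantification of IP-10 after a 24 h chemical exposure of human dermal foreskin fibroblast primary cultures. Both increases and decreases versus DMSO fitted.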
# [3] = read-out: Urokinase-type plasminogen activator receptor (uPAR), PLAUR (gene 5329); assay: BSK_CASM3C_uPAR: BioMAP Diversity Plus: CASM3C Assay for Urokinase-type plasminogen activator receptor (uPAR) Biomarker Activity (AID 2283054); conditions: primary human coronary artery smooth muscle cells; actives raise or lower the signal;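 further: cell-surface uPAR protein level quantified by ELISA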
# [4] = read-out: Vascular cell adhesion molecule 1 (VCAM1), VCAM1 (gene 7412); assay: BSK_CASM3C_VCAM1: BioMAP Diversity Plus: CASM3C Assay for Vascular cell adhesion molecule 1 (VCAM1) Biomarker Activity (AID 2283055); conditions: primary human coronary artery smooth muscle cells; actives raise or lower the signal;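 further: VCAM-1 protein level quantified by ELISA on the cells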
# [5] = read-out: Collagen III, COL3A1 (gene 1281); assay: BSK_hDFCGF_CollagenIII: BioMAP Diversity Plus: hDFCGF Assay for Collagen III Biomarker Activity (AID 2283056); conditions: primary human foreskin fibroblasts; actives raise or lower the signal
# Summary of the method: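 ELISA readout of Collagen III in human dermal (foreskin) fibroblasts, taken 24 h post-treatment. Gain or loss relative to DMSO vehicle fitted in both directions.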
# [6] = read-out: Epidermal growth factor receptor (EGFR), EGFR (gene 1956); assay: BSK_hDFCGF_EGFR: BioMAP Diversity Plus: hDFCGF Assay for Epidermal growth factor receptor (EGFR) Biomarker Activity (AID 2283057); conditions: primary human foreskin fibroblasts; actives raise or lower the signal
# Summary of the method: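 EGFR levels by ELISA in human dermal fibroblast cultures, 24 h post-treatment, fitted bidirectionally versus DMSO. Parallel wells stained with sulforhodamine B to detect overt cytotoxicity.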
# [7] = read-out: Interleukin-8 (IL8), CXCL8 (gene 3576); assay: BSK_hDFCGF_IL8: BioMAP Diversity Plus: hDFCGF Assay for Interleukin-8 (IL8) Biomarker Activity (AID 2283058); conditions: primary human foreskin fibroblasts; actives raise or lower the signal
# Summary of the method: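 IL-8 levels read by ELISA at 24 hours after dosing human skin fibroblast cultures. Parallel SRB staining assessed overt cytotoxicity, and gain or loss of signal was fitted against DMSO control.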
# [8] = BSK_hDFCGF_Proliferation: Cell Proliferation Assessment in the BioMAP Diversity Plus: hDFCGF Assay (AID 2283059); conditions: primary human foreskin fibroblasts;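 further: curves fitted for both rise and fall of signal versus DMSO baseline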
# Summary of the method: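 This proliferation readout used SRB total-protein staining of human foreskin fibroblasts […], normalized to DMSO with bidirectional curve fitting.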
# [9] = read-out: Macrophage colony-stimulating factor (MCSF), CSF1 (gene 1435); assay: BSK_hDFCGF_MCSF: BioMAP Diversity Plus: hDFCGF Assay for Macrophage colony-stimulating factor (MCSF) Biomarker Activity (AID 2283060); conditions: primary human foreskin fibroblasts; actives raise or lower the signal
# Summary of the method: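 M-CSF levels read by ELISA at 24 h post-dosing in human skin fibroblasts. Parallel cultures stained with SRB assessed cytotoxicity at the same time point; response fitted in both directions against the DMSO baseline.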
# [10] = BSK_hDFCGF_SRB: Viability Assessment in the BioMAP Diversity Plus: hDFCGF Assay (AID 2283061); conditions: primary human foreskin fibroblasts;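 further: cells exposed to compound for 24 h before the read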
# Summary of the method: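 Viability was read as total protein: after 10% TCA fixation, wells were stained with 0.1% sulforhodamine B and read at 560 nm. Primary human foreskin fibroblasts were dosed for 24 h, with bidirectional fitting versus DMSO.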
# [11] = read-out: Monokine induced gamma interferon (MIG), CXCL9 (gene 4283); assay: BSK_hDFCGF_MIG: BioMAP Diversity Plus: hDFCGF Assay for Monokine induced gamma interferon (MIG) Biomarker Activity (AID 2283063); conditions: primary human foreskin fibroblasts; actives raise or lower the signal
# Summary of the method: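 Human primary foreskin fibroblasts in the hDFCGF system, exposed to test chemical for 24 h; MIG measured by ELISA. Bidirectional curve fitting against DMSO negative control as activity baseline.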
# [12] = read-out: Matrix Metallopeptidase 1 (MMP1), MMP1 (gene 4312); assay: BSK_hDFCGF_MMP1: BioMAP Diversity Plus: hDFCGF Assay for Matrix Metallopeptidase 1 (MMP1) Biomarker Activity (AID 2283064); conditions: primary human foreskin fibroblasts; actives raise or lower the signal
# Summary of the method: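 MMP1 levels quantified by ELISA 24 h after dosing human dermal fibroblast cultures, with parallel SRB total-protein staining for overt cytotoxicity. Data fitted in both directions against DMSO baseline.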
# [13] = read-out: Vascular cell adhesion molecule 1 (VCAM1), VCAM1 (gene 7412); assay: BSK_hDFCGF_VCAM1: BioMAP Diversity Plus: hDFCGF Assay for Vascular cell adhesion molecule 1 (VCAM1) Biomarker Activity (AID 2283065); conditions: primary human foreskin fibroblasts; actives raise or lower the signal;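 further: VCAM-1 protein level quantified by ELISA after 24 h chemical exposure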
# Summary of the method: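 ELISA readout of VCAM-1 on human dermal fibroblast primary cultures, 24 h after chemical exposure. Gain or loss of signal fitted in both directions against DMSO baseline.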
# [14] = read-out: Plasminogen activator inhibitor-1 (PAI1), SERPINE1 (gene 5054); assay: BSK_hDFCGF_PAI1: BioMAP Diversity Plus: hDFCGF Assay for Plasminogen activator inhibitor-1 (PAI1) Biomarker Activity (AID 2283066); conditions: primary human foreskin fibroblasts; actives raise or lower the signal
# Summary of the method: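 PAI-1 levels in human dermal foreskin fibroblasts were quantified by ELISA 24 h after dosing, with gain or loss analysed against DMSO. Overt cytotoxicity was checked by sulforhodamine B total-protein staining in parallel cultures.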
# [15] = read-out: Intercellular Adhesion Molecule 1 (ICAM1), ICAM1 (gene 3383); assay: BSK_KF3CT_ICAM1: BioMAP Diversity Plus: KF3CT Assay for Intercellular Adhesion Molecule 1 (ICAM1) Biomarker Activity (AID 2283067); conditions: primary human keratinocytes with fibroblasts; actives raise or lower the signal
# Summary of the method: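 Cell-surface ICAM-1 was measured by ELISA 24 h after dosing primary human skin keratinocytes co-cultured with fibroblasts. Parallel SRB staining tracked overt cytotoxicity. Gain or loss of signal was fitted relative to DMSO.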
# [16] = read-out: Interferon-gamma inducible Protein 10 (IP10), CXCL10 (gene 3627); assay: BSK_KF3CT_IP10: BioMAP Diversity Plus: KF3CT Assay for Interferon-gamma inducible Protein 10 (IP10) Biomarker Activity (AID 2283068); conditions: primary human keratinocytes with fibroblasts; actives raise or lower the signal
# Summary of the method: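 Signal is secreted/surface IP-10 by ELISA in a human primary skin co-culture of keratinocytes and foreskin fibroblasts, taken 24 h post-dosing; DMSO served as negative control.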
# [17] = read-out: Interleukin-1 alpha (IL1a), IL1A (gene 3552); assay: BSK_KF3CT_IL1a: BioMAP Diversity Plus: KF3CT Assay for Interleukin-1 alpha (IL1a) Biomarker Activity (AID 2283070); conditions: primary human keratinocytes with fibroblasts; actives raise or lower the signal
# Summary of the method: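 IL-1a was detected by ELISA 24 h after chemical treatment of a co-culture of human skin keratinocytes and foreskin fibroblasts. Gain or loss of signal was fitted against the DMSO baseline.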
# [18] = read-out: TIMP metallopeptidase inhibitor 2 (TIMP2), TIMP2 (gene 7077); assay: BSK_KF3CT_TIMP2: BioMAP Diversity Plus: KF3CT Assay for TIMP metallopeptidase inhibitor 2 (TIMP2) Biomarker Activity (AID 2283071); conditions: primary human keratinocytes with fibroblasts; actives raise or lower the signal
# Summary of the method: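 TIMP-2 measured by ELISA at 24 h in human keratinocyte/fibroblast primary co-cultures exposed to chemicals. Both increases and decreases were fitted against DMSO. Parallel cultures were stained with SRB for total protein as an overt-cytotoxicity check.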
# [19] = read-out: TIMP metallopeptidase inhibitor 1 (TIMP1), TIMP1 (gene 7076); assay: BSK_hDFCGF_TIMP1: BioMAP Diversity Plus: hDFCGF Assay for TIMP metallopeptidase inhibitor 1 (TIMP1) Biomarker Activity (AID 2283062); conditions: primary human foreskin fibroblasts; actives raise or lower the signal
# Summary of the method: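 TIMP-1 measured by ELISA 24 h after chemical dosing of primary human skin fibroblasts, with gain or loss fitted relative to DMSO. Parallel SRB staining (560 nm) monitored overt cytotoxicity.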
# [20] = BSK_KF3CT_SRB: Viability Assessment in the BioMAP Diversity Plus: KF3CT Assay (AID 2283069); conditions: primary human keratinocytes with fibroblasts;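 further: read 24 h after compound addition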
# Summary of the method: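 Cytotoxicity was gauged by SRB staining (0.1% SRB, 10% TCA fixation, 560 nm) of parallel cultures at 24 h. The cells were primary human skin keratinocytes co-cultured with fibroblasts, and activity was fitted in both directions against DMSO.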
smiles,measurement,setting,value
CCCCC(CC)COP(=O)(O)OCC(CC)CCCC (stereo unspecified),outcome,[1],inactive
same,AC50,[2],24.9 µM (active) and 28.3 µM (active)
same,outcome,[3],inactive
same,AC50,[4],988 nM (active)
same,outcome,[4],inactive
same,AC50,[5],26.9 µM (active) and 27.5 µM (active)
same,AC50,[6],20 µM (active)
same,outcome,[6],inactive
same,outcome,[7],inactive
same,AC50,[8],32.9 µM (active) and 34.6 µM (active)
same,AC50,[9],33.9 µM (active) and 31.3 µM (active)
same,AC50,[10],30.6 µM (active) and 29.9 µM (active)
same,AC50,[11],31.6 µM (active)
same,outcome,[11],inactive
same,AC50,[12],12 µM (active) and 13.7 µM (active)
same,AC50,[13],37.6 µM (active) and 32 µM (active)
same,AC50,[14],27.5 µM (active) and 33.5 µM (active)
same,outcome,[15],inactive
same,AC50,[16],26.5 µM (active) and 27.2 µM (active)
same,outcome,[17],inactive
same,AC50,[18],25.5 µM (active) and 28.3 µM (active)
OCCCC(F)(F)C(F)(F)C(F)(F)C(F)(F)C(F)(F)C(F)(F)C(F)(F)F,AC50,[1],20.8 µM (active)
same,outcome,[1],inactive
same,AC50,[2],11.8 µM (active) and 14 µM (active)
same,AC50,[3],24.5 µM (active) and 45 µM (active)
same,AC50,[4],26.2 µM (active) and 41.2 µM (active)
same,AC50,[5],11.6 µM (active) and 14.6 µM (active)
same,AC50,[6],9.95 µM (active)
same,outcome,[6],inactive
same,AC50,[7],17.8 µM (active) and 20.8 µM (active)
same,AC50,[8],6.74 µM (active) and 7.22 µM (active)
same,AC50,[9],15.6 µM (active) and 16.6 µM (active)
same,AC50,[10],18.3 µM (active) and 17.2 µM (active)
same,AC50,[19],14.6 µM (active) and 14.4 µM (active)
same,AC50,[11],16.3 µM (active) and 14.6 µM (active)
same,AC50,[12],13 µM (active) and 15 µM (active)
same,AC50,[13],11 µM (active) and 9.2 µM (active)
same,AC50,[14],15.3 µM (active) and 14.9 µM (active)
same,AC50,[15],28.3 µM (active) and 47.3 µM (active)
same,AC50,[16],23.9 µM (active) and 49.7 µM (active)
same,AC50,[17],24 µM (active) and 43.8 µM (active)
same,AC50,[18],14.7 µM (active) and 37 µM (active)
O=C(O)C(F)(F)C(F)(F)C(F)(F)C(F)(F)C(F)(F)C(F)(F)C(F)(F)C(F)(F)C(F)(F)C(F)F,outcome,[1],inactive
same,AC50,[2],18.3 µM (active) and 12.8 µM (active)
same,outcome,[3],inactive
same,outcome,[4],inactive
same,AC50,[5],3.34 µM (active) and 8.08 µM (active)
same,outcome,[6],inactive
same,outcome,[7],inactive
same,AC50,[8],15.8 µM (active) and 18.9 µM (active)
same,AC50,[9],11 µM (active)
same,outcome,[9],inactive
same,AC50,[10],54 µM (active) and 7.25 µM (active)
same,AC50,[11],9.87 µM (active) and 5.95 µM (active)
same,outcome,[12],inactive
same,AC50,[13],15.3 µM (active) and 5.95 µM (active)
same,AC50,[14],45.6 µM (active) and 46 µM (active)
same,outcome,[15],inactive
same,AC50,[16],27.6 µM (active) and 23.7 µM (active)
same,AC50,[17],48.7 µM (active) and 46.1 µM (active)
same,AC50,[18],42.2 µM (active)
same,outcome,[18],inactive
FC(F)(F)C(F)(F)C(F)(F)C(F)(F)C(F)(F)CCI,outcome,[1],inactive
same,AC50,[2],22.2 µM (active)
same,outcome,[2],inactive
same,outcome,[3],inactive
same,outcome,[4],inactive
same,outcome,[5],inactive
same,outcome,[6],inactive
same,outcome,[7],inactive
same,AC50,[8],32.1 µM (active) and 31.2 µM (active)
same,AC50,[9],23.4 µM (active)
same,outcome,[9],inactive
same,outcome,[10],inactive
same,outcome,[19],inactive
same,AC50,[11],30 µM (active)
same,outcome,[11],inactive
same,AC50,[12],8.91 µM (active)
same,outcome,[12],inactive
same,AC50,[13],38.6 µM (active) and 32.6 µM (active)
same,outcome,[14],inactive
same,outcome,[15],inactive
same,outcome,[16],inactive
same,outcome,[20],inactive
same,outcome,[17],inactive
same,outcome,[18],inactive
